Pf Dd2 inh – blocks in vitro growth of P. falciparum Dd2; 120,000 tested, 4.3% active; P. falciparum Dd2 growth, SYBR Green, 72 h; Potency, µM (titrated, usually from 28.9 µM), for the others: at the highest dose activity, negative = inhibition, hits mostly inhibitors; AID 1347417; active = well fitted inhibition curve with a large enough effect;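 note: plate controls were DMSO vehicle for no effect and reference drug for full effect; nearly all actives have a fitted effect of over 65% in size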
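Infected erythrocytes (Dd2, 0.3% parasitemia, 2.5% hematocrit final) are added to compound in RPMI-1640/Albumax II medium, grown 72 h at 37C in low oxygen, then lysed with saponin/Triton-X containing SYBR Green and read by fluorescence.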
* hit, by the source's call; i = inactive; [ ] = remark or other dose. Shown is part of a subset that was picked to be rich in hits. Potency is the fitted concentration of half-maximal effect.

SMILES	Pf Dd2 inh
CCOC(=O)c1cnc2c(ccc3ccccc32)c1Nc1ccccc1OCC	30%
CCN(CCNC(=O)C1Cn2cccc2C(=O)N1)Cc1ccccc1 (stereo unspecified)	i
Cc1ccc(C2Cn3nnc(C(=O)N4CCC(C(=O)NCc5cccs5)CC4)c3CO2)cc1 (stereo unspecified)	i
O=C(CC1CCN(C(=O)c2cccc(F)c2)C1)NCc1ccccc1 (stereo unspecified)	-3%
COCCOc1cc(C)c2c(c1C)C[C@H]([C@H](C)C(=O)NC1CCCC1)CC2	i
O=C(Nc1ccc(S(=O)(=O)N(Cc2ccccc2)c2ccccc2)cc1)c1ccc(F)cc1	69%
O=C(Cn1nc2c(cc1=O)CCCC2)NCCn1cnc2ccccc21	12%
COc1ccc2nc([C@H]3CCN(C4CCCCC4)C3)[nH]c2c1	-6%[44.1 µM]
COCc1nnc(NC(=O)C2c3ccccc3C(=O)N(CC(C)C)C23CCCCC3)s1 (stereo unspecified)	3.5µM*
Cc1ccc(NC(=O)Cn2c(=O)n(Cc3nc(-c4ccccc4)no3)c(=O)c3cc4c(cc32)OCO4)c(C)c1	87%
Fc1ccc(CN2CCC3(CC(c4cccc(C(F)(F)F)c4)=NO3)C2)cc1 (stereo unspecified)	10µM*
CCOC(=O)C1=C(C)N=C2SC=C(CC(=O)NCc3ccco3)N2C1c1ccccc1Cl (stereo unspecified)	-11%
COc1ccc2cc1Nc1ccc(cc1)C[C@H](NCc1ccc(O)cc1)C(=O)N(C)[C@H](C(=O)NCCOc1ccccc1)C2	2.5µM*
CCOC(=O)c1[nH]c(C)c(CCC(=O)Nc2cc(C)ccc2OC)c1C	-22%
C=CCNC(=O)N[C@H]1CO[C@H]2[C@@H]1OC[C@@H]2Nc1nccc(-c2cccc(F)c2)n1	-18%[44.1 µM]
COc1cc(=O)n2c(c1C(=O)Nc1ccccc1C)CCCC2	19%
CC1(c2cccnc2)N(CC2CC2)C(=O)OC12CCN(C(=O)c1ccccc1)CC2 (stereo unspecified)	i
O=C(c1ccc(F)cc1)N1CCC(n2c(=O)[nH]c3ccccc32)CC1	-18%[44.1 µM]
O=C(Nc1ccc(F)cc1)c1ccc2c(c1)OCCN(CCC(F)(F)F)C2	i
COc1ccc(C(=O)N2CCCC(Cc3ncc(C)n3Cc3ccc(F)cc3)C2)cn1 (stereo unspecified)	i
CC(C)C[C@@H](NC(=O)C1=C[C@@H](NC(=O)c2cccnc2)[C@@H](O)[C@H](O)C1)C(N)=O	19%[44.1 µM]
COc1ccc(CN2CCc3nc(N4CCN(C)CC4)[nH]c(=O)c3CC2)c(OC)c1	37%[5.79 µM]
O=C(CCC1CCCC1)N1CCC2(CC1)CC(N(Cc1ccc(F)cc1)C1CC1)CCO2 (stereo unspecified)	3.5µM*
COC(=O)c1ccc2nc(C[C@@H]3C[C@@H](C(C)C)[C@H](CNC4CCN(C)CC4)C=C3C)[nH]c2c1	3.2µM*
C[S+](=O)([O-])N1Cc2ccccc2OC2(CCN(C(=O)c3cccc4[nH]ccc34)CC2)C1	-29%
SMILES	Pf Dd2 inh
COc1ccccc1CC(=O)Nc1ccc2c(N3CCCCC3)ncnc2c1	14µM*
COc1ccc(C(=O)N2CCC(N3C(=O)CCC3C(=O)NC(C)C)CC2)cc1OC (stereo unspecified)	15%
Cn1cccc1CN1CCC(N2CCOC2=O)CC1	4%[44.1 µM]
COc1ccc2c(c1)c(=O)c(S(=O)(=O)c1ccccc1)cn2CC(=O)Nc1ccc2c(c1)OCO2	-2%
Cc1cn2nc(C(=O)NCc3ccc(C(C)C)cc3)cc2c(N2CCCC2)n1	i
CCOc1cccc(CNc2ccc(O)cc2)c1OCc1ccccc1Cl	i[5.79 µM]
O=C(Nc1nccs1)c1ccc2c(c1)OCCN(C1CCC1)C2	7.9µM*
Cc1cc(C(=O)N(C)C2CCc3nnc(C)n3CC2)c(C)n1Cc1ccco1 (stereo unspecified)	14%
CCNC(=O)N[C@@H]1C=C[C@@H](c2c(C)nn(-c3ccc(C(F)(F)F)cc3)c2C)C1	4.5µM*
O=C1NCCN2CC3(CCN(S(=O)(=O)c4cccc5cccnc45)CC3)CC12 (stereo unspecified)	-20%
COCCc1nncn1C1CCN(S(=O)(=O)c2cc(F)ccc2F)CC1	i
COc1cccc(C(=O)N2CCC(n3cc(-c4nc(C)no4)nn3)CC2)c1	49%
O=C(NCC12CC3CC(CC(C3)C1)C2)c1cc2nc(-c3ccc(Cl)cc3)cc(C(F)(F)F)n2n1	-10%
O=C1COc2ccc(-c3ccncc3)nc2CN1Cc1ccc(C(F)(F)F)cc1	-33%[44.1 µM]
COc1ccc(-c2nc(N3CCOCC3)cc3c2CN(Cc2ccccc2)C3=O)cn1	-10%[44.1 µM]
O=C(CCC1CCN(C(=O)c2ccccc2)CC1)Nc1ccccc1F	i
O=C(C[C@@H]1CCNC[C@@H]1Cc1cc(CSc2ccccc2)on1)NCc1cccnc1	i
Cc1oc2ccc(O)c(CN(C)Cc3ccccc3)c2c1C(=O)Nc1ccccc1	1.1µM*
O=C(c1ccn(C(F)F)n1)N1CCc2nc(-c3ccc(Cl)cc3)[nH]c2C1	13µM*
COc1cc(=O)n2c(c1C(=O)Nc1cccc(F)c1C)CCCC2	17%
Cc1ccc(C(=O)N(C)Cc2ccccc2C(F)(F)F)cc1	i
Cc1cccc(C(=O)N2CC(Oc3ccc(-c4nc(-c5ccccc5)no4)cc3)C2)c1	i[5.79 µM]
Cn1cc(CN(C(=O)Nc2ccccc2)C2CCCCC2)c2ccccc21	3.2µM*
O=C(NCc1cccs1)c1nc(-c2cccnc2)c2ccccn12	-7%
CCCNC(=O)N1CCC(N2C(=O)[C@H](OC)[C@@H]2c2ccncc2)CC1	1%
SMILES	Pf Dd2 inh
CCCN(CCC)CC(O)Cn1cc(/C=C/C(=O)c2ccc(C)cc2)c2ccccc21 (stereo unspecified)	1.1µM*
Cn1ccnc1C(=O)N1CCC(N2C(=O)C(OCC3CC3)C23CCOCC3)CC1 (stereo unspecified)	-4%
Cc1ccc(/C=C/c2onc(C)c2S(=O)(=O)N2CCC(C(=O)N3CCN(c4cccc(C)c4)C(C)C3)CC2)cc1 (stereo unspecified)	i
Cc1oc2ncnc(N3CCCCC3)c2c1C(=O)NCC1CCN(Cc2cccc(F)c2)CC1	-17%
CCOC(=O)/C(C#N)=C/c1ccc(-c2ccccc2)o1	5%
COc1ccc(-n2c(SCC(=O)N3CCCc4ccccc43)nc3c([nH]c4ccccc43)c2=O)cc1	12%
CCNC(=O)N1CCCC(c2nc(-c3cccnc3)no2)CCNC(=O)CC1 (stereo unspecified)	i
O=C(Nc1cnc(-c2ccc(F)cc2)nc1)c1ccco1	i
CCCCNC(=O)CC(c1cccc2c1OCO2)c1c[nH]c2c(CC)cccc12 (stereo unspecified)	10µM*
O=C(CCC1CCN(S(=O)(=O)c2ccccc2)CC1)NCc1ccco1	-17%
O=C(O)[C@]12CN(Cc3ccncc3)C[C@H]1CN(C1CCOCC1)C2	-12%
CC(C)Cc1cc(C(=O)N2CC(OCc3ccc(F)cc3)C2)on1	2%
Cc1cnc(-c2ccccc2)n1C1CCN(C(=O)c2ccco2)CC1	i
CC1(C)[C@H](Cc2cc(CO)on2)C[C@@H]1NC(=O)c1ccco1	1%[44.1 µM]
COC(=O)[C@@H]1Cc2ncn(Cc3ccc(Cl)cc3)c2CN1S(=O)(=O)c1cccs1	-26%
O=c1cc(-c2cccnc2)oc2c(-c3cccc(F)c3)nccc12	-3%[44.1 µM]
O=C(c1ccccc1)N1CCC(c2nn(-c3ccc(F)cc3)c(=O)[nH]2)CC1	9%
COC(=O)c1c(NC(=O)c2ccc(OC)cc2OC)sc2c1CCCCC2	33%
COCCN1CCOc2nc(-c3cc(F)cc(OC)c3)ncc2C1=O	-2%[44.1 µM]

Bioassay records from PubChem.
